# Data published in PubChem BioAssay (EPA / NIEHS).
# Results filed as inconclusive are left out. The source made the active and inactive calls. The calls were made as follows: active = hit-call score of the fitted dose curve at least 0.9, where 1 is the maximum; inconclusive = response in the unintended direction; inactive = score below 0.9.
# Biological target: Steroid hormone receptor ERR1 (Homo sapiens) (UniProt P11474)
# Assay: ATG_ERRa_TRANS: Attagene TRANS-FACTORIAL HepG2 Assay for human Estrogen-Related Receptor alpha (ERRa) (AID 2282971)
# Conditions: HepG2 Attagene TRANS reporter, ERRa transactivation
# Method: ATG_TRANS is a cell-based, multiplexed-readout assay that uses HepG2, a human liver cell line, with measurements taken at 24 hours after chemical dosing in a 24-well plate.ATG_ERRa_TRANS is one of 30 assay component(s) measured or calculated from the ATG_TRANS assay. It is designed to make measurements of mRNA induction, a form of inducible reporter, as detected with fluorescence intensity signals by Reverse transcription polymerase chain reaction (RT-PCR) and Capillary electrophoresis technology.Data from the assay component ATG_ERRa_TRANS was analyzed into 1 assay endpoint. This assay endpoint, ATG_ERRa_TRANS, was analyzed in the positive analysis fitting direction relative to DMSO as the negative control and baseline of activity. Using a type of inducible reporter, measures of mRNA for gain-of-signal activity can be used to understand the reporter gene at the transcription factor-level as they relate to the gene ESRRA. Furthermore, this assay endpoint can be referred to as a primary readout, because this assay has produced multiple assay endpoints where this one serves a reporter gene function. To generalize the intended target to other relatable targets, this assay endpoint is annotated to the nuclear receptor intended target family, where the subfamily is steroidal.
# Human liver HepG2 cells are transiently transfected with multiple reporter transcription units (MRTUs) in 6-well plates using FuGene 6 reagent (Roche; 3 ml FuGene/1 mg DNA). The MRTU constructs are regulated by a cis-regulating element (promoter). […] A major difference between the CIS and TRANS system is that in CIS activities of endogenous TFs are measured, whereas the TRANS assay evaluates changes in activities of exogenous, chimeric NR-Gal4 proteins. […] At the end of 24 hour incubation, total RNA was isolated using TriZol reagent (Invitrogen). The isolated RNA is then reverse-transcribed using oligo(dT) primer and Mo-MLV reverse transcriptase (Invitrogen) with DNAse I (Ambion) treatment for 30 min. The one-tenth of the produced cDNA was amplified by PCR using Taq DNA polymerase (Invitrogen) and two reporter sequence-specific primers. The PCR products were fluorescently labeled by primer extension with 6-arboxyfluorescein (6-FAM) 5'-labeled reporter sequence-specific primer (2 min at 95 C, 20 s at 68 C and 10 min at 72 C) and these products were digested with 5U of HpaI (New England Biolabs) for 2h at 37 C. The fragments were purified using Qiaquick PCR columns (Qiagen), analyzed on an ABI 3130xL genetic analyzer (Applied Biosystems) with peak positions identified by using a set of X-rhodamine (ROX)-labeled MapMarker1000 molecular weight standards (BioVentures). The raw capillary electrophoresis data was processed using Attagraph software (Attagene).
# Sequence of Steroid hormone receptor ERR1 (Homo sapiens) (P11474 whole entry, looked up): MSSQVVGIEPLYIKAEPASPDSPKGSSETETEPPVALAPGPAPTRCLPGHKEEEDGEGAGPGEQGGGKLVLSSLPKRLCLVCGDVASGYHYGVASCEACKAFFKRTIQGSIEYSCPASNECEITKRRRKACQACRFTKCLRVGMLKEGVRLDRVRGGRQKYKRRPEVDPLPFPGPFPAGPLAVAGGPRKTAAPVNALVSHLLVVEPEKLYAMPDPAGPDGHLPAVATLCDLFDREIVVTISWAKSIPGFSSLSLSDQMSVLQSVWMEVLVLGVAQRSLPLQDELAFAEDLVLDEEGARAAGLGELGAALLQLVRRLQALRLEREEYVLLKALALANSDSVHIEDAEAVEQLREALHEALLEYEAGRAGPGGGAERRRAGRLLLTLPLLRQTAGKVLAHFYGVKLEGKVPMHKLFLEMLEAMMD
row,SMILES,outcome
1,O=C(Cl)C(F)(F)C(F)(F)C(F)(F)C(F)(F)C(F)(F)C(F)(F)C(F)(F)C(F)(F)F,inactive
2,O=C(O)C(F)(F)C(F)(F)C(F)(F)C(F)(F)C(F)(F)C(F)(F)C(F)(F)C(F)(F)C(F)(F)C(F)F,inactive
3,CCCCCCCCCCCCCCCC[N+](C)(C)Cc1ccccc1,inactive
4,FC(F)(F)C(F)(F)C(F)(F)C(F)(F)C(F)(F)C(F)(F)C(F)(F)C(F)(F)CCS,inactive
5,FC(F)(F)C(F)(F)C(F)(F)C(F)(F)C(F)(F)C(F)(F)C(F)(F)Br,inactive
6,O=C(O)C(F)(F)C(F)(F)OC(F)(F)F,inactive
7,OC[C@@H](O)[C@@H](O)[C@H](O)[C@@H](O)CO,inactive
8,CS(C)(=O)=O,inactive
9,FC(F)(F)C(F)(F)C(F)(F)C(F)(F)C(F)(F)C(F)(F)CC1CO1 (stereo not given),inactive
10,Cc1cccc(N(C)C)c1,inactive
11,NC(=O)C(F)(F)C(F)(F)C(F)(F)C(F)(F)F,inactive
12,O=C(O)C(F)(F)C(F)(F)C(F)(F)F,inactive
13,C=C(C)C(=O)OCC(F)(F)C(F)(F)C(F)(F)C(F)(F)C(F)(F)C(F)(F)C(F)(F)F,inactive
14,FC(F)(F)C(F)(F)C(F)(F)CI,inactive
15,Oc1ccc(Nc2ccccc2)cc1,inactive
16,O=C(CC(=O)C(F)(F)C(F)(F)F)C(F)(F)F,inactive
17,CCCCCCCCC(F)(F)C(F)(F)C(F)(F)C(F)(F)C(F)(F)C(F)(F)F,inactive
18,CC/C=C\CCOC(=O)c1ccccc1,inactive
19,FC(F)(F)C(F)(F)C(F)(F)C(F)(F)C(F)(F)C(F)(F)CCS,inactive
20,CC/C=C\CCOC(C)=O,inactive

row,SMILES,outcome
1,c1ccc(B(c2ccccc2)c2ccccc2)cc1,inactive
2,FC(F)(F)C(F)(F)C(F)(F)C(F)(F)C(F)(F)C(F)(F)C(F)(F)C(F)(F)F,inactive
3,CC(C)c1ccccc1N,inactive
4,CCCCOc1ccc(N)cc1,inactive
5,C#C[C@]1(O)CC[C@H]2[C@@H]3CCc4cc(OC)ccc4[C@H]3CC[C@@]21C,inactive
6,CCc1c(Br)c(Br)c(Br)c(Br)c1Br,inactive
7,CCCCCCC(C)OC(=O)CCCCC(=O)OC(C)CCCCCC (stereo not given),inactive
8,Nc1ccc(S(=O)(=O)Nc2nccs2)cc1,inactive
9,OCC(F)(F)C(F)(F)C(F)(F)F,inactive
10,OCCCC(F)(F)C(F)(F)C(F)(F)C(F)(F)C(F)(F)C(F)(F)C(F)(F)F,inactive
11,O=C(O)C(F)(F)C(F)(F)F,inactive
12,CCCCCC=O,inactive
13,O=C(O)C(F)(F)C(F)(F)C(F)(F)C(F)(F)C(F)(F)C(F)(F)C(F)(F)C(F)(F)C(F)(F)C(F)(F)C(F)(F)C(F)(F)C(F)(F)F,inactive
14,O=C(O)C=C(C(F)(F)F)C(F)(F)F,inactive
15,CCN(Cc1cccc(S(=O)(=O)O)c1)c1ccc(C(=C2C=CC(=[N+](CC)Cc3cccc(S(=O)(=O)O)c3)C=C2)c2ccc(O)cc2S(=O)(=O)[O-])cc1,inactive
16,O=P(O)(O)OCCC(F)(F)C(F)(F)C(F)(F)C(F)(F)C(F)(F)C(F)(F)F,inactive
17,C=C(C)C(=O)OCC(F)(F)C(F)(F)C(F)(F)F,inactive
18,CC(C)(C)C(=O)CC(=O)C(F)(F)C(F)(F)C(F)(F)F,inactive
19,OCC(F)(F)C(F)(F)C(F)(F)C(F)F,inactive
20,C=CC/C=C/C/C=C/C/C=C/C,inactive
